MOR-DOR inv ag: inverse agonists of MOR-DOR heterodimerization, primary screen, cell-based, luminescence. Mu-type opioid receptor (Homo sapiens) + Delta-type opioid receptor (Homo sapiens), …. cell-based MOR-DOR heterodimer luminescence, inverse agonism. inhibition, % at 9.3 µM. 340,000 tested, 0.21% active; in the data active means inhibition above about 22%, passing the limit was not always enough;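 further: 0% = cells with DMSO and 100% = wells without cells with DMSO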
HTR5A inv ag: HTR5A inverse agonists in luminescence cell assay, primary screen, counter-screen for OPRM1-OPRD1 heterodimer inverse agonist project, full-deck HTS | AID 504634, 2011 | 340,000 tested, 0.083% active | inhibition, % at 9.3 µM | HTR5A cell line, inverse agonism; in the data active means inhibition mostly above about 23%, no sharp cut-off; inactive means mostly below about 18%;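 further: 0% = cells with DMSO and 100% = no-cell wells with DMSO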
Target sequence (P47898 whole entry, looked up): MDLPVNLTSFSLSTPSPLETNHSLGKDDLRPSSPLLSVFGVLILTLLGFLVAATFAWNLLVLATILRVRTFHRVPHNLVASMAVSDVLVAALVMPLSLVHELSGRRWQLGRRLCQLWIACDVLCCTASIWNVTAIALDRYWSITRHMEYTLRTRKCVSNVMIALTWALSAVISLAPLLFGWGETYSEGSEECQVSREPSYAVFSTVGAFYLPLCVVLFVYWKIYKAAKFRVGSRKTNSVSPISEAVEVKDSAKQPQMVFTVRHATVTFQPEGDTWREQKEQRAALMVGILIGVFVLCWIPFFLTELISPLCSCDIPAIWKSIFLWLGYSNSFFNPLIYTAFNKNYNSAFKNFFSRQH
CR mimetic SO: reduction of superoxide in aged yeast, primary screen, HTS | S. cerevisiae aged cells, superoxide DHE fluorescence; hits give low values | superoxide response (% of plate mean), % at 10 µM | 330,000 tested, 0.18% active | AID 2690, 2010;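 active means superoxide response under a set limit, about three screen SD below normal, cut at about 65% in these data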;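 further: yeast aged for seven days with compound at 30 °C before DHE staining; 100% = average MFI of all compound-treated wells on the plate with controls excluded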
HTR5A ag ctr: HTR5A agonists in luminescence cell assay, primary screen, counter-screen for OPRM1-OPRD1 heterodimer agonist project, full-deck HTS. 5-hydroxytryptamine receptor 5A (Homo sapiens), P47898. cell-based. activation, % at 9.3 µM. 340,000 tested, 0.61% active; in the data active means activation mostly above about 9.5%, no sharp cut-off; inactive means mostly below about 7.6%;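 further: 0% = cells with vehicle only and 100% = reference agonist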
PvdQ acylase: P. aeruginosa PvdQ acylase inhibitors, primary screen, biochemical, fluorescence, plate reader and imaging, single point; AID 488965, 2010; purified PvdQ acylase; PvdQ acylase [Pseudomonas aeruginosa LESB58]; inhibition, % at 10 µM; 340,000 tested, 0.063% active; in the data active means inhibition above about 30%, passing the limit was not always enough;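 further: 0% = vehicle neutral wells and 100% = reference inhibitor wells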
MOR-DOR ag-1: agonists of OPRM1-OPRD1 heterodimerization, primary screen, cell-based, luminescence; Mu-type opioid receptor (Homo sapiens) + Delta-type opioid receptor (Homo sapiens), …; cells; activation, % at 9.3 µM; 340,000 tested, 0.3% active; AID 504326, 2011;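 further: 0% = vehicle-treated cells and 100% = reference agonist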
MOR-DOR ag-2: OPRM1-OPRD1 heterodimerization promoters, counter-screen for HTR5A agonist project, cell-based, luminescence. activation, % at 9.3 µM. 800 tested, 13% active. U2OS counter-screen cells, complementation luminescence, 3 h. shares compounds with HTR5A ag ctr
HTR5A ag confirm: HTR5A agonists, retest of hits, confirmation, cell-based, luminescence; 800 tested, 17% active; AID 504915, 2011; activation, % at 9.3 µM; shares compounds with HTR5A ag ctr; HTR5A agonist cell assay; in the data active means activation above about 17%;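 further: 0% = cells with vehicle only and 100% = full reference agonist response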
Numbers without * were called inactive; . = no result given. Sampled rows, rich in hits. Any-hit rate of the full collection: about 1.3%. Unless noted, no stated cut-off is given here; in the data, active means activation above about 18%; inactive means the rest.

SMILES	MOR-DOR inv ag	HTR5A inv ag	CR mimetic SO	HTR5A ag ctr	PvdQ acylase	MOR-DOR ag-1	MOR-DOR ag-2	HTR5A ag confirm
C/C=C(\C)CN1CCC(n2nccc2NC(=O)CCOc2ccccc2)CC1	3	-6	120	4	4	-1	.	.
Cc1cc2c(cn1)C(CCC#N)(CCC#N)c1ccccc1-2	13	-32	107	9	-3	-3	.	.
COc1ccc(C)cc1NC(=O)COC(=O)c1ccccc1SCC(=O)N1CCCC1	15	17	96	-3	-16	-2	.	.
CC(C)C(NC(=O)OCc1ccccc1)C(=O)NCc1ccc(C(=O)O)cc1 (stereo unspecified)	10	14	87	-5	-15	-2	.	.
O/N=C(/c1ccccc1)c1cc2cc(Br)cc(Br)c2o1	-11	7	100	-2	-12	2	.	.
COC(=O)c1ccc(NC(=O)c2cc[n+](Cc3ccccc3)cc2)cc1	8	-13	101	15*	4	-2	0	3
COc1ccccc1OCC(=O)Nc1ccc(NC(=O)COc2ccccc2OC)cc1	4	-58	94	24*	23	-1	0	-1
O=C(NNC(=O)c1cc(Cl)ccc1O)c1ccc(NS(=O)(=O)c2cccs2)cc1	29	-11	88	-2	-6	-6	.	.
Cc1ccc2nc(-c3ccc(O)cc3)c(Nc3ccc4c(c3)OCCO4)n2c1	-14	-166	80	22*	-3	2	1	58*
O=C(NNC(=O)c1ccccc1OCc1ccc(F)cc1)c1ccncc1	12	-16	94	0	-6	-2	.	.
CCc1ccc(NC(=O)Cn2nc(C(F)(F)F)c3c2CCC3)cc1	-67	-31	106	20*	8	11	8	7
O=C(NCCCO)C(=O)NCC1OCCCN1S(=O)(=O)c1cccs1 (stereo unspecified)	4	-44	99	17*	-18	-1	0	-2
O=[N+]([O-])c1cc(Br)c2nsnc2c1N1CCOCC1	-1	-13	100	-5	-13	0	.	.
Cc1cc(NC(=O)Cn2cnc3sc(C)c(C)c3c2=O)no1	.	.	91	.	.	.	.	.
CS(=O)(=O)C1=C(O)C(=O)N(CCCC(=O)O)C1c1ccccc1F (stereo unspecified)	1	-43	100	16*	4	0	0	7
Cc1cccc(C(=O)O/N=C2\CCSc3ccc(C)cc32)c1	-8	10	109	15*	-2	2	7	41*
CCOC(=O)c1ccc(NC(=S)NC2CCCC2)cc1	5	12	95	15*	-5	-1	4	4
COc1cccc(NC(=O)CN2CCC(C)CC2)c1	5	12	93	-5	-11	-1	.	.
COc1ccccc1NS(=O)(=O)c1cccc(C(=O)NCC(c2ccccc2OC)N2CCCC2)c1 (stereo unspecified)	5	9	101	10	-9	-1	.	.
Cc1ccc(NC(=O)c2cccc(NC(=O)/C=C/c3ccco3)c2)cc1C	5	-16	123	3	16	-1	.	.
CSc1ncccc1C(=O)N1CCN(S(=O)(=O)c2ccc(C)cc2)CC1	2	-17	92	3	-5	0	.	.
O=S(=O)(c1ccc(S(=O)(=O)N2CCCN(Cc3ccccc3)C2)cc1)N1CCCCCC1	12	-4	88	15*	-14	-2	0	3
CN(C)c1ccc(C(CNC(=O)COc2ccc(Cl)cc2)N2CCCC2)cc1 (stereo unspecified)	9	1	116	0	8	-2	.	.
CC1(C)[C@@H](O)CC[C@]2(C)C3C(O)C=C4[C@H]5C[C@@](C)(C(=O)O)CC[C@]5(C)CC[C@]4(C)[C@]3(C)CC[C@@H]12 (stereo partly specified)	.	.	70	.	.	.	.	.
Cc1ccc(O)c(C(=O)/C=C/c2ccc3c(c2)OCCO3)c1	5	-38	99	16*	64*	-1	3	10
SMILES	MOR-DOR inv ag	HTR5A inv ag	CR mimetic SO	HTR5A ag ctr	PvdQ acylase	MOR-DOR ag-1	MOR-DOR ag-2	HTR5A ag confirm
O=C(Nc1ccc(-c2cnco2)cc1)c1ccc(Cl)cc1	.	.	94	.	.	.	.	.
COc1cc2cnc(-c3ccsc3)cc2cc1OC	18	-64	83	22*	-4	-3	1	2
Cc1ccccc1-c1cc(C(=O)Nc2sc(C)c(C)c2C(N)=O)c2ccccc2n1	5	-45	119	17*	-4	-1	5	-2
COc1ccc(CN(CC(=O)NCCc2ccccc2)C(=O)CCC(=O)Nc2cc(C)ccn2)cc1	11	-30	107	11	-6	-2	.	.
Oc1ccc(N2CCN(c3ncnc4sc(-c5ccccc5)cc34)CC2)cc1	-41	-21	.	26*	-2	9	-2	-1
Cc1ccc2[nH]c(=O)c3cc(C(=O)N(CCCOC(C)C)Cc4ccco4)sc3c2c1	-34	-83	111	27*	-5	6	11	13
O=C1NC(=O)N(Cc2ccccc2)CC1Br (stereo unspecified)	-47	11	.	-3	-14	9	.	.
O=C(O)CC1(CC(=O)NCc2ccc(Cl)cc2)CCCCC1	15	4	99	-1	-3	-3	.	.
CCN1CCc2c(sc(NC(=O)C3COc4ccccc4O3)c2C(N)=O)C1 (stereo unspecified)	13	-44	98	15*	-8	-2	-3	-2
CC(C)c1ccc(-c2nnn(Cc3nc4ccccc4s3)n2)cc1	-18	2	101	21*	5	4	3	1
